In PubChem BioAssay (NCI):
Values joined by “and” are separate entries in the source; they are usually repeats but may differ in a detail not shown here. Identical values can stand only once. The panel holds about 79,000 compounds, 15% with a hit somewhere; the sample as a whole holds those more often. Some compounds were tested as several samples or in several runs, with calls that do not always agree. Active and inactive are the calls of the source. Rule as the data show it: active = growth inhibition above about 70%; inactive = the rest.

Legend:
[1] = NCI Yeast Anticancer Drug Screen. Data for the wt1 strain (AID 149);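 also: 0% = growth of vehicle-treated wt1 cultures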; details: S. cerevisiae wt1 strain (SPY 50644) growth inhibition, stronger effect = higher value
Method in brief: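 Growth inhibition read against vehicle controls after compound exposure of the wt1 yeast strain.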

[2] = NCI Yeast Anticancer Drug Screen. Data for the rad50EPP+ strain (AID 151);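 also: 0% = growth of vehicle-treated control cultures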; details: S. cerevisiae rad50 mutant strain, stronger effect = higher value
Method in brief: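 Measured: growth inhibition of rad50EPP+ yeast. Reference: vehicle-treated controls. Screen uses strains with defined genetic alterations in DNA damage repair or cell cycle control.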

[3] = NCI Yeast Anticancer Drug Screen. Data for the mgt1 strain (AID 153); details: S. cerevisiae mgt1 mutant growth inhibition, stronger effect = higher value
Method in brief: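 Compounds were applied to mgt1 mutant yeast, and growth was then compared against vehicle-treated control cultures to give percent inhibition.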

[4] = NCI Yeast Anticancer Drug Screen. Data for the rad50 strain (AID 155);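 also: 0% = growth of vehicle-only cultures of the same strain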; details: S. cerevisiae rad50 strain growth inhibition, stronger effect = higher value
Method in brief: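 Readout: growth inhibition relative to vehicle-treated cultures. Compound exposure was carried out in a genetically defined yeast strain deficient in DNA damage repair.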

[5] = NCI Yeast Anticancer Drug Screen. Data for the mec2-1 strain (AID 157); details: S. cerevisiae mec2-1 strain, stronger effect = higher value
Method in brief: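 Compounds were applied to mec2-1 yeast cells. Their growth was then compared with that of vehicle-treated cultures to give growth inhibition.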

[6] = NCI Yeast Anticancer Drug Screen. Data for the rad14 strain (AID 159);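 also: 0% = growth of vehicle-treated control cultures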; details: S. cerevisiae rad14 strain growth inhibition, stronger effect = higher value
Method in brief: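 Growth inhibition vs vehicle controls; genetically altered yeast strain (DNA damage repair defect) treated with test compounds.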

[7] = NCI Yeast Anticancer Drug Screen. Data for the sgs1 mgt1 strain (AID 161);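 also: 0% = growth of cultures given vehicle only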; details: S. cerevisiae sgs1 mgt1 strain, stronger effect = higher value
Method in brief: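 This yeast growth screen uses a strain with defined DNA-repair lesions; compound-treated growth is compared with vehicle-treated growth.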

[8] = NCI Yeast Anticancer Drug Screen. Data for the CLN2oe strain (AID 163);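 also: 0% = growth of vehicle-only control cultures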; details: S. cerevisiae CLN2oe strain, stronger effect = higher value
Method in brief: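 Cells of an engineered yeast line with disturbed cell-cycle regulation are treated with compound. Inhibition of growth is then calculated relative to the vehicle-treated reference.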

[9] = NCI Yeast Anticancer Drug Screen. Data for the cln2 rad14 strain (AID 165);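 also: 0% = growth equal to vehicle treated cultures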; details: S. cerevisiae cln2 rad14 strain, stronger effect = higher value
Method in brief: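 Strain: cln2 rad14 yeast, altered in cell cycle control and DNA damage repair. Read-out: growth inhibition vs vehicle.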

[10] = NCI Yeast Anticancer Drug Screen. Data for the bub3 strain (AID 167); details: S. cerevisiae bub3 mutant strain, stronger effect = higher value
Method in brief: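 Readout: yeast growth inhibition, expressed relative to vehicle-only wells. The test organism is a mutant strain from a panel with lesions in DNA repair or checkpoint genes.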

[11] = NCI Yeast Anticancer Drug Screen. Data for the wt2 strain (AID 169);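 also: 0% = growth of vehicle-treated yeast cultures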; details: S. cerevisiae wt2 strain growth inhibition, stronger effect = higher value
Method in brief: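 Growth of compound-treated yeast is measured and expressed as inhibition relative to vehicle-only controls.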

[12] = NCI Yeast Anticancer Drug Screen. Data for the sgs1 strain (AID 173);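 also: 0% = growth of vehicle-only control cultures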; details: S. cerevisiae sgs1 mutant, stronger effect = higher value
Method in brief: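 Strain with an altered DNA repair or cell cycle pathway exposed to compound. Growth then measured. Value = inhibition versus vehicle control.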

[13] = NCI Yeast Anticancer Drug Screen. Data for the mlh1 rad18 strain (AID 175); details: S. cerevisiae mlh1 rad18 strain growth inhibition, stronger effect = higher value
Method in brief: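 A repair-deficient yeast strain is exposed to test compound, and growth is scored relative to vehicle-treated controls.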

[14] = NCI Yeast Anticancer Drug Screen. Data for the rad18 strain (AID 177); details: S. cerevisiae rad18 mutant growth inhibition, stronger effect = higher value
Method in brief: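 DNA-repair-defective yeast; compound treatment; growth inhibition scored against vehicle.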

[15] = at 5.0 µM (retest, dose inferred, filed as 0.5)
[16] = at 50.0 µM (retest, dose inferred, filed as 5.0)

**Q.** Which growth inhibition ([1]; at 1.2 µM) does the source give for `Cc1cnc(/C=N\NC(N)=S)c2cccc(N)c12` here?
**A.** Its growth inhibition is -63% (inactive).

**Q.** And the growth inhibition ([1]; at 3.7 µM)?
**A.** Its growth inhibition is -49% (inactive).

**Q.** What about the growth inhibition ([1]; at 11.0 µM) of the same compound?
**A.** The growth inhibition was -36% (inactive).

**Q.** And the growth inhibition ([1]; at 33.0 µM)?
**A.** The growth inhibition was 58% (inactive).

**Q.** What about the growth inhibition ([1]; at 100.0 µM) of the same compound?
**A.** Its growth inhibition is 90% (active).

**Q.** What about the growth inhibition ([2]; at 1.2 µM) of the same compound?
**A.** Its growth inhibition is -68% (inactive).

**Q.** And the growth inhibition ([2]; at 3.7 µM)?
**A.** The growth inhibition was -57% (inactive).

**Q.** What about the growth inhibition ([2]; at 11.0 µM) of the same compound?
**A.** Its growth inhibition is -45% (inactive).

**Q.** What about the growth inhibition ([2]; at 33.0 µM) of the same compound?
**A.** The growth inhibition was -38% (inactive).

**Q.** And the growth inhibition ([2]; at 100.0 µM)?
**A.** Its growth inhibition is -4% (inactive).

**Q.** And the growth inhibition ([3]; at 1.2 µM)?
**A.** Its growth inhibition is -78% (inactive).

**Q.** And the growth inhibition ([3]; at 3.7 µM)?
**A.** The growth inhibition was -69% (inactive).

**Q.** What about the growth inhibition ([3]; at 11.0 µM) of the same compound?
**A.** The growth inhibition was -12% (inactive).

**Q.** What about the growth inhibition ([3]; at 33.0 µM) of the same compound?
**A.** Its growth inhibition is 43% (inactive).

**Q.** And the growth inhibition ([3]; at 100.0 µM)?
**A.** Its growth inhibition is 84% (active).

**Q.** And the growth inhibition ([4]; at 1.2 µM)?
**A.** The growth inhibition was -81% (inactive).

**Q.** What about the growth inhibition ([4]; at 3.7 µM) of the same compound?
**A.** Its growth inhibition is -43% (inactive).

**Q.** And the growth inhibition [4, 15]?
**A.** Its growth inhibition is 13% (inactive) and 15% (inactive).

**Q.** And the growth inhibition ([4]; at 11.0 µM)?
**A.** Its growth inhibition is -69% (inactive).

**Q.** And the growth inhibition ([4]; at 33.0 µM)?
**A.** Its growth inhibition is 28% (inactive).

**Q.** What about the growth inhibition [4, 16] of the same compound?
**A.** Its growth inhibition is 80% (active) and 71% (active).

**Q.** And the growth inhibition ([4]; at 50.0 µM)?
**A.** The growth inhibition was 62.3% (inactive) and 60% (inactive).

**Q.** What about the growth inhibition ([4]; at 100.0 µM) of the same compound?
**A.** The growth inhibition was 83% (active).

**Q.** What about the growth inhibition ([5]; at 1.2 µM) of the same compound?
**A.** The growth inhibition was -19% (inactive).

**Q.** And the growth inhibition ([5]; at 3.7 µM)?
**A.** Its growth inhibition is -48% (inactive).

**Q.** What about the growth inhibition [5, 15] of the same compound?
**A.** The growth inhibition was 7% (inactive) and 21% (inactive).

**Q.** And the growth inhibition ([5]; at 11.0 µM)?
**A.** Its growth inhibition is 13% (inactive).

**Q.** What about the growth inhibition ([5]; at 33.0 µM) of the same compound?
**A.** Its growth inhibition is 82% (active).

**Q.** And the growth inhibition [5, 16]?
**A.** Its growth inhibition is 87% (active) and 86% (active).

**Q.** And the growth inhibition ([5]; at 50.0 µM)?
**A.** Its growth inhibition is 74% (active) and 60% (inactive).

**Q.** What about the growth inhibition ([5]; at 100.0 µM) of the same compound?
**A.** Its growth inhibition is 94% (active).

**Q.** And the growth inhibition ([6]; at 1.2 µM)?
**A.** Its growth inhibition is -92% (inactive).

**Q.** What about the growth inhibition ([6]; at 3.7 µM) of the same compound?
**A.** The growth inhibition was -75% (inactive).

**Q.** And the growth inhibition ([6]; at 11.0 µM)?
**A.** The growth inhibition was -35% (inactive).

**Q.** And the growth inhibition ([6]; at 33.0 µM)?
**A.** Its growth inhibition is 45% (inactive).

**Q.** And the growth inhibition ([6]; at 100.0 µM)?
**A.** The growth inhibition was 91% (active).

**Q.** And the growth inhibition [7, 15]?
**A.** Its growth inhibition is 16% (inactive) and 8% (inactive).

**Q.** And the growth inhibition [7, 16]?
**A.** The growth inhibition was 83% (active) and 30% (inactive).

**Q.** And the growth inhibition ([7]; at 50.0 µM)?
**A.** The growth inhibition was 61.1% (inactive) and 63% (inactive).

**Q.** What about the growth inhibition ([8]; at 1.2 µM) of the same compound?
**A.** Its growth inhibition is -16% (inactive).

**Q.** And the growth inhibition ([8]; at 3.7 µM)?
**A.** The growth inhibition was -39% (inactive).

**Q.** What about the growth inhibition ([8]; at 11.0 µM) of the same compound?
**A.** The growth inhibition was -29% (inactive).

**Q.** What about the growth inhibition ([8]; at 33.0 µM) of the same compound?
**A.** Its growth inhibition is 30% (inactive).

**Q.** What about the growth inhibition ([8]; at 100.0 µM) of the same compound?
**A.** Its growth inhibition is 63% (inactive).

**Q.** What about the growth inhibition [9, 15] of the same compound?
**A.** Its growth inhibition is -8% (inactive) and 9% (inactive).

**Q.** And the growth inhibition [9, 16]?
**A.** Its growth inhibition is 66% (inactive) and -55% (inactive).

**Q.** And the growth inhibition ([9]; at 50.0 µM)?
**A.** Its growth inhibition is 42.1% (inactive) and 70% (active).

**Q.** And the growth inhibition ([10]; at 1.2 µM)?
**A.** Its growth inhibition is -69% (inactive).

**Q.** What about the growth inhibition ([10]; at 3.7 µM) of the same compound?
**A.** The growth inhibition was -60% (inactive).

**Q.** What about the growth inhibition [10, 15] of the same compound?
**A.** The growth inhibition was 15% (inactive) and 9% (inactive).

**Q.** What about the growth inhibition ([10]; at 11.0 µM) of the same compound?
**A.** The growth inhibition was -50% (inactive).

**Q.** What about the growth inhibition ([10]; at 33.0 µM) of the same compound?
**A.** Its growth inhibition is 25% (inactive).

**Q.** And the growth inhibition [10, 16]?
**A.** Its growth inhibition is 87% (active) and -11% (inactive).

**Q.** What about the growth inhibition ([10]; at 50.0 µM) of the same compound?
**A.** Its growth inhibition is 48.4% (inactive) and 75.1% (active).

**Q.** And the growth inhibition ([10]; at 100.0 µM)?
**A.** The growth inhibition was 80% (active).

**Q.** What about the growth inhibition ([11]; at 1.2 µM) of the same compound?
**A.** The growth inhibition was -73% (inactive).

**Q.** What about the growth inhibition ([11]; at 3.7 µM) of the same compound?
**A.** The growth inhibition was -48% (inactive).

**Q.** And the growth inhibition ([11]; at 11.0 µM)?
**A.** Its growth inhibition is 5% (inactive).

**Q.** What about the growth inhibition ([11]; at 33.0 µM) of the same compound?
**A.** Its growth inhibition is 56% (inactive).

**Q.** And the growth inhibition ([11]; at 100.0 µM)?
**A.** The growth inhibition was 91% (active).

**Q.** What about the growth inhibition ([12]; at 1.2 µM) of the same compound?
**A.** Its growth inhibition is -39% (inactive).

**Q.** And the growth inhibition ([12]; at 3.7 µM)?
**A.** Its growth inhibition is -42% (inactive).

**Q.** What about the growth inhibition ([12]; at 11.0 µM) of the same compound?
**A.** The growth inhibition was -13% (inactive).

**Q.** And the growth inhibition ([12]; at 33.0 µM)?
**A.** The growth inhibition was 49% (inactive).

**Q.** What about the growth inhibition ([12]; at 100.0 µM) of the same compound?
**A.** The growth inhibition was 94% (active).

**Q.** And the growth inhibition [13, 15]?
**A.** The growth inhibition was 17% (inactive) and 23% (inactive).

**Q.** And the growth inhibition [13, 16]?
**A.** The growth inhibition was 85% (active) and 82% (active).

**Q.** And the growth inhibition ([13]; at 50.0 µM)?
**A.** Its growth inhibition is 75.2% (active) and 89% (active).

**Q.** And the growth inhibition ([14]; at 1.2 µM)?
**A.** The growth inhibition was -144% (inactive).

**Q.** And the growth inhibition ([14]; at 3.7 µM)?
**A.** The growth inhibition was -115% (inactive).

**Q.** And the growth inhibition ([14]; at 11.0 µM)?
**A.** Its growth inhibition is -88% (inactive).

**Q.** What about the growth inhibition ([14]; at 33.0 µM) of the same compound?
**A.** The growth inhibition was 25% (inactive).

**Q.** And the growth inhibition ([14]; at 100.0 µM)?
**A.** Its growth inhibition is 85% (active).
